Measurements as given in PubChem BioAssay (Tox21).
Results filed as inconclusive are left out. A call without a number means that no potency is given here. Activity calls are given as the source filed them. Calls come from the whole dose curve; as a rule, active = well fitted activation curve with a large enough effect in the signal ratio in the repeat runs, with a control signal flat (not every such curve was filed as active); inconclusive = weak or mixed curves; inactive = flat fitted curve, though single readings scatter; the % refers to the signal ratio.

Assay: qHTS assay for small molecule activators of the heat shock response signaling pathway (AID 743210)
Settings: HeLa HSE-bla reporter, beta-lactamase ratio, 5 h; series mostly up to 62.6 µM
Method in brief: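 Quantitative high-throughput format using an engineered HeLa line in which heat shock response elements drive beta-lactamase; after 5 h with compound, cells received a B/G FRET substrate and fluorescence was read.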

Row | Compound | Potency
1 | Cc1ccc(CO)cc1 | inactive
2 | NC1[C@H]2CN(c3nc4c(cc3F)c(=O)c(C(=O)O)cn4-c3ccc(F)cc3F)C[C@@H]12 (stereo partly specified) | inactive
3 | CC(CO)CO | inactive
4 | O=C1c2ccccc2C(=O)C1c1nc2ccccc2c(Br)c1O | inactive
5 | CC(C)(O)c1ccc(CNC(=O)c2cccnc2Oc2ccc3nonc3c2)cc1 | inactive
6 | CCCCCCCCCCC(=O)O | inactive
